From the supplement of paper PMC10849652
The full data set covers some 7,900 targets. This sample favours those with a hit. About 0.6% of all pairs of compound and target were hits. Unmarked numbers belong to inactive results.

What was measured:
Assay in all cases: log2 fold change, soluble protein after heating vs DMSO (PISA); higher = thermal stabilisation; K562 cells, 10 uM, 30 min; active = over 0.2 and 3.5 SD of the protein, either way, in both replicates (recomputed)
[1] = compound: COC1=CC=C(C=C1)CN2C=CC3=C2C=C(C=C3)C(=O)NO
How it was run: (§1)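 K562 cells (2×10^6 cells/mL) were treated with 10 μM compound for 30 min, and aliquots were heated for 3 min over 48°C-58°C. Pooled aliquots were extracted in PBS with 0.5% NP-40 at 4°C, and the supernatant after 21,000xg for 90 min was measured by TMTpro 16plex LC-MS/MS with channel sums equalised. Reported thermal stability, relative to control samples and from duplicates, is a log2 fold change.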

filanesib = compound: CON(C)C(=O)N1N=C(c2cc(F)ccc2F)S[C@@]1(CCCN)c1ccccc1 [filanesib]
How it was run: as §1

zotarolimus = compound: CO[C@H]1C[C@@H]2CC[C@@H](C)[C@@](O)(O2)C(=O)C(=O)N2CCCC[C@H]2C(=O)O[C@H]([C@H](C)C[C@@H]2CC[C@H](n3cnnn3)[C@H](OC)C2)CC(=O)[C@H](C)/C=C(\C)[C@@H](O)[C@@H](OC)C(=O)[C@H](C)C[C@H](C)/C=C/C=C/C=C/1C [zotarolimus]
How it was run: as §1

idasanutlin = compound: COc1cc(C(=O)O)ccc1NC(=O)[C@@H]1N[C@@H](CC(C)(C)C)[C@](C#N)(c2ccc(Cl)cc2F)[C@H]1c1cccc(Cl)c1F [idasanutlin]
How it was run: as §1

alisertib = compound: COc1cc(Nc2ncc3c(n2)-c2ccc(Cl)cc2C(c2c(F)cccc2OC)=NC3)ccc1C(=O)O [alisertib]
How it was run: as §1

[2] = compound: COc1cc2nc(-c3cc(F)ccc3O)nc(N[C@@H]3CNC[C@H]3C(C)(C)O)c2cc1OC
How it was run: as §1

gefitinib = compound: COc1cc2ncnc(Nc3ccc(F)c(Cl)c3)c2cc1OCCCN1CCOCC1 [gefitinib]
How it was run: as §1

[3] = compound: COc1cccc2cc(-c3nc([C@H]4CC[C@H](C(=O)O)CC4)n4ncnc(N)c34)[nH]c12
How it was run: as §1

lapatinib = compound: CS(=O)(=O)CCNCc1ccc(-c2ccc3ncnc(Nc4ccc(OCc5cccc(F)c5)c(Cl)c4)c3c2)o1 [lapatinib]
How it was run: as §1

pictilisib = compound: CS(=O)(=O)N1CCN(Cc2cc3nc(-c4cccc5[nH]ncc45)nc(N4CCOCC4)c3s2)CC1 [pictilisib]
How it was run: as §1

Chain of UniProt Q8IWV8 (Q8IWV8 whole entry, looked up): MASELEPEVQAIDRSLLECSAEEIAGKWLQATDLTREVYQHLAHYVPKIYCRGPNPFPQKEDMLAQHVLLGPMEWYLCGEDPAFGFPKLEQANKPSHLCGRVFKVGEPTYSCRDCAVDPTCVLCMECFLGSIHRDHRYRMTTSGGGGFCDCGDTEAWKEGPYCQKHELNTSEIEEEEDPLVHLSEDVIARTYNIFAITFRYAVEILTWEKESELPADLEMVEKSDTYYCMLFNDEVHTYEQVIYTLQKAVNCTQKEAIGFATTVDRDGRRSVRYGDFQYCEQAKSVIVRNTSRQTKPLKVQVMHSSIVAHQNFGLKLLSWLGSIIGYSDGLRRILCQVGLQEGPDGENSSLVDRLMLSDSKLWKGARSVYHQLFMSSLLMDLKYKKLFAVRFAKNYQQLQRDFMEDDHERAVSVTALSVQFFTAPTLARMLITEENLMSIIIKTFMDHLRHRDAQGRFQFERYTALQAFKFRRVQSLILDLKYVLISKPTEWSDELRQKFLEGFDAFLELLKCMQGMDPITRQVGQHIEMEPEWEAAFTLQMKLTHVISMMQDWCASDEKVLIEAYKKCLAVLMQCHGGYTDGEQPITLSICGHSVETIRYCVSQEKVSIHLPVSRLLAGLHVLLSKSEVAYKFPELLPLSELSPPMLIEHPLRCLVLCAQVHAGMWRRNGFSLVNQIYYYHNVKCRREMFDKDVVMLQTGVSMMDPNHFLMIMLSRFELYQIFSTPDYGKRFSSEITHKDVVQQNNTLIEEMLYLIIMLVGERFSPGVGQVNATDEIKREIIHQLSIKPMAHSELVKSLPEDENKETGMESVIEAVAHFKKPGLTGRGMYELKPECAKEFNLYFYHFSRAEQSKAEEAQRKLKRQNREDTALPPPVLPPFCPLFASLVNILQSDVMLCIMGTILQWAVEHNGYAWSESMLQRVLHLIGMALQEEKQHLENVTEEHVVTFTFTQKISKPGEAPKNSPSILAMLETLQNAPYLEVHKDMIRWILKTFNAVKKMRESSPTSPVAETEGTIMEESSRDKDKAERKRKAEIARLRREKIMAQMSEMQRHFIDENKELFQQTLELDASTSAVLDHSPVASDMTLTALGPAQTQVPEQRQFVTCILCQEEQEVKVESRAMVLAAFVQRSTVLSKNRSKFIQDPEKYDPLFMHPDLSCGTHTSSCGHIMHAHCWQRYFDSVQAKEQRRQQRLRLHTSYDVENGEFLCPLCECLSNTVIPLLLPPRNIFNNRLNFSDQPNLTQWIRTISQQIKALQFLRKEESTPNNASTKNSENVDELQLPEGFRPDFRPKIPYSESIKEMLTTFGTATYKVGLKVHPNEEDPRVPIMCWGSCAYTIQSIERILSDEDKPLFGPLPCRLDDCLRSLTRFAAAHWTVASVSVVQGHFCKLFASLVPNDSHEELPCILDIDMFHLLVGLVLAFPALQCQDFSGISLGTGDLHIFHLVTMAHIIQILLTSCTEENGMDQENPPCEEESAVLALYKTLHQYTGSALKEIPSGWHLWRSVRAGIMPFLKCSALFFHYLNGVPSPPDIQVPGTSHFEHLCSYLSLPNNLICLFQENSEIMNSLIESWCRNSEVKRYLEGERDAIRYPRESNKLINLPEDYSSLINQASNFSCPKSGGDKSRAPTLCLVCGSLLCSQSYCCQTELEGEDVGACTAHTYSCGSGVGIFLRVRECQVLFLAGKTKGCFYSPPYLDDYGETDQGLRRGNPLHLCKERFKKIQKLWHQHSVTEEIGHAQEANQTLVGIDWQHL
Chain of UniProt Q8N1B4 (Q8N1B4 whole entry, looked up): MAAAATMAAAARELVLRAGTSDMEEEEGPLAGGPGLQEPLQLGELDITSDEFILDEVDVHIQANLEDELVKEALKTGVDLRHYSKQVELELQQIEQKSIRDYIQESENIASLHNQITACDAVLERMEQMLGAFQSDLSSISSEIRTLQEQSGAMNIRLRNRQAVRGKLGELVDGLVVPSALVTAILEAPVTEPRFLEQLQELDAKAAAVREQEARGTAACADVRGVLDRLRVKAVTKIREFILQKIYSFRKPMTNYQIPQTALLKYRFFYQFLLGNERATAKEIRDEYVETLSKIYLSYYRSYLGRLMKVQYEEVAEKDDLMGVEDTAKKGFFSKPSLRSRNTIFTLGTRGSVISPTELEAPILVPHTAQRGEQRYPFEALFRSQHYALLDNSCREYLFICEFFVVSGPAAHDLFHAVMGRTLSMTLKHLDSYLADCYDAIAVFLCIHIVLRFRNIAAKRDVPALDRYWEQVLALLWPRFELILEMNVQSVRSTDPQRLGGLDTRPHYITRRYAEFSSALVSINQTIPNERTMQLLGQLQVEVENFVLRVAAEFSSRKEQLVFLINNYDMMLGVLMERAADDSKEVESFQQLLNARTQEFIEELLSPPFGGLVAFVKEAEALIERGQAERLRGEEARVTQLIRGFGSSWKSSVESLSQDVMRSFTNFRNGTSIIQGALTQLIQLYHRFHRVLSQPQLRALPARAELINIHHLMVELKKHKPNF
Chain of UniProt Q5VIR6 (Q5VIR6 whole entry, looked up): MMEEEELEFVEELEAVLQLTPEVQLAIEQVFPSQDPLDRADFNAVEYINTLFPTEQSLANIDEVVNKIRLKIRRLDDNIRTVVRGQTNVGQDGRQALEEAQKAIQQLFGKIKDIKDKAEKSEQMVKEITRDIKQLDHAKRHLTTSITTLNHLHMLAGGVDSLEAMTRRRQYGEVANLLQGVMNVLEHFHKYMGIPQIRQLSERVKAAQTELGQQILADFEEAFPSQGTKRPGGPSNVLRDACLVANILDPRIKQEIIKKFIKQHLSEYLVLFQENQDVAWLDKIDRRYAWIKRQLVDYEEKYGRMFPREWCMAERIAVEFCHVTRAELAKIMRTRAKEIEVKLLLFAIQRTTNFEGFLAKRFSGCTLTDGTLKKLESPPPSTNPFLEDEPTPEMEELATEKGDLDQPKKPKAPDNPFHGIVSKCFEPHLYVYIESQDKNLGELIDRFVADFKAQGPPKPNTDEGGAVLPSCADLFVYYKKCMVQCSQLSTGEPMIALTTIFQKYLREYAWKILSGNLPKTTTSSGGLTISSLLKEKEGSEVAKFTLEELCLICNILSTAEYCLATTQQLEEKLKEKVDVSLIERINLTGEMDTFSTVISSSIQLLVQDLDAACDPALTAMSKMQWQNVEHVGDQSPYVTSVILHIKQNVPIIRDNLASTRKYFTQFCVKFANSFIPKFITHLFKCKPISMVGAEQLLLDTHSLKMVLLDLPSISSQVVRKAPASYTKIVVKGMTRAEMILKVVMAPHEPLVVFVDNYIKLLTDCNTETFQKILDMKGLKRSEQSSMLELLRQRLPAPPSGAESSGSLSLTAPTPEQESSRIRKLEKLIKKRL
Chain of UniProt P22314 (P22314 whole entry, looked up): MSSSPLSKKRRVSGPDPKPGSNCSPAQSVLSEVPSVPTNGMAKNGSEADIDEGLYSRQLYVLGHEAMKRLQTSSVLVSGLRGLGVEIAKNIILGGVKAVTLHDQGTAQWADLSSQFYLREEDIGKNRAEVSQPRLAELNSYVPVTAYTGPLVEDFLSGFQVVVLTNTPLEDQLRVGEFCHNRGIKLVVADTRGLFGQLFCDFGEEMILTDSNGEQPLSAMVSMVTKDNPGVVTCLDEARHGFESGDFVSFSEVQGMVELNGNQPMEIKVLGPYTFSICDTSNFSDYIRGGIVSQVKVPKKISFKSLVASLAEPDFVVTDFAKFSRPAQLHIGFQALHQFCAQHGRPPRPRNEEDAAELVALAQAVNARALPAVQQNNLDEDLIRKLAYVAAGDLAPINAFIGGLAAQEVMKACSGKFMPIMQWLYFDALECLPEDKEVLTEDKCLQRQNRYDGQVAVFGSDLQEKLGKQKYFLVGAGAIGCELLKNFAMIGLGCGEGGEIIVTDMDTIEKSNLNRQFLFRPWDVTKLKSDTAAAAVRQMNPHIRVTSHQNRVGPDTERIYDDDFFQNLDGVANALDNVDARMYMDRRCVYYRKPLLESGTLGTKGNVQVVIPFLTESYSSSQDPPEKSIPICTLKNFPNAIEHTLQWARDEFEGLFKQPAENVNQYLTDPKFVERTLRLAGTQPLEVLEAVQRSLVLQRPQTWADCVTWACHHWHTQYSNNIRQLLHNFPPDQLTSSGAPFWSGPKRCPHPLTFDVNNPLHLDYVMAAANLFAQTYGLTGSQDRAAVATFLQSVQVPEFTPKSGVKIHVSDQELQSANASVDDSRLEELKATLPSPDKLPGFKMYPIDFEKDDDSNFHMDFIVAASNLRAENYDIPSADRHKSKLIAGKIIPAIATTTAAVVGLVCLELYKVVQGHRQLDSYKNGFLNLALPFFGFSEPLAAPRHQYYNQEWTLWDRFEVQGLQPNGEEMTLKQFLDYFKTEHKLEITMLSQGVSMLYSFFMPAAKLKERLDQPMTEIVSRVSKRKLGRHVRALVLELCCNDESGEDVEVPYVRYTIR
Chain of UniProt Q99986 (Q99986 whole entry, looked up): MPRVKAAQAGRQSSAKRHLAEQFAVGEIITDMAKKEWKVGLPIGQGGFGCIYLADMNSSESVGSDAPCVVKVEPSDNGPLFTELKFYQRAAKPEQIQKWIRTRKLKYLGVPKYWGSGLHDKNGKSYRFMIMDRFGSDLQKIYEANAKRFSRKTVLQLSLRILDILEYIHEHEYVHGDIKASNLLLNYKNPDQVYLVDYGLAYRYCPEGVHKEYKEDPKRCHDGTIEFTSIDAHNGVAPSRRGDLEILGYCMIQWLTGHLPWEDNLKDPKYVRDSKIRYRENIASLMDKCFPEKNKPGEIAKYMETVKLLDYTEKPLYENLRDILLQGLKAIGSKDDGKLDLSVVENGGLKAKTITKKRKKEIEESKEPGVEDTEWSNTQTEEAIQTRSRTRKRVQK
Chain of UniProt Q5BJH2 (Q5BJH2 whole entry, looked up): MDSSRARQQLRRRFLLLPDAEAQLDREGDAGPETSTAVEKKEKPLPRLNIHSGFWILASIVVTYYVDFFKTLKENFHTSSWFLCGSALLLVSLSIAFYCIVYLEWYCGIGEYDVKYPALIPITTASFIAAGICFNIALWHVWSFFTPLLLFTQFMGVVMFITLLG

| Target | log2 fold change [1] | log2 fold change (filanesib) | log2 fold change (zotarolimus) | log2 fold change (idasanutlin) | log2 fold change (alisertib) | log2 fold change [2] | log2 fold change (gefitinib) | log2 fold change [3] | log2 fold change (lapatinib) | log2 fold change (pictilisib) |
| --- | --- | --- | --- | --- | --- | --- | --- | --- | --- | --- |
| TRMT2A (UniProt Q8IZ69) | -0.322 (active) | 0.061 | 0.016 | 0.04 | -0.051 | -0.158 | -0.006 | -0.071 | 0.016 | -0.096 |
| USO1 isoform 2 (UniProt O60763) | 0.009 | -0.054 | 0.034 | -0.054 | -0.037 | -0.031 | 0.003 | 0.01 | 0.016 | 0.014 |
| TMEM120A (UniProt Q9BXJ8) | -0.2 | -0.049 | 0.038 | -0.217 | -0.08 | -0.08 | 0.113 | -0.02 | 0.06 | -0.094 |
| VPS28 (UniProt Q9UK41) | -0.17 | -0.061 | 0.008 | -0.076 | 0.07 | 0.038 | 0.027 | 0.033 | 0.023 | 0.059 |
| VPS35L (UniProt Q7Z3J2) | 0.028 | 0.049 | -0.016 | -0.118 | 0.041 | 0.058 | 0.059 | -0.032 | -0.05 | 0.061 |
| TRMT61A (UniProt Q96FX7) | 0.083 | 0.136 | 0.077 | 0.025 | -0.017 | -0.192 | -0.051 | -0.057 | 0.03 | -0.18 |
| TMEM9 (UniProt Q9P0T7) | -0.085 | -0.078 | 0.081 | 0.006 | -0.081 | -0.178 | -0.007 | 0.052 | 0.04 | 0.036 |
| TRIM4 (UniProt Q9C037) | -0.066 | 0.003 | 0.056 | -0.208 | -0.088 | 0.129 | -0.155 | -0.137 | -0.011 | 0.202 |
| VPS33A (UniProt Q96AX1) | 0.018 | -0.096 | 0.033 | -0.039 | -0.037 | 0.014 | -0.033 | -0.039 | 0.015 | -0.083 |
| WRB (UniProt O00258) | -0.036 | -0.041 | -0.019 | -0.032 | -0.031 | -0.066 | 0.012 | 0.051 | 0.03 | 0.094 |
| UBR2 (UniProt Q8IWV8) | -0.016 | 0.027 | -0.105 | 0.054 | -0.041 | 0.024 | -0.021 | 0.061 | 0.052 | 0.036 |
| WASHC2C, A0A096LPC5 | -0.072 | 0.057 | -0.062 | 0.146 | -0.042 | 0.305 | 0.018 | 0.098 | -0.141 | 0.048 |
| VPS53 isoform 4 (UniProt Q5VIR6) | 0.015 | -0.008 | 0.095 | -0.048 | 0.01 | 0.089 | 0.025 | 0.003 | 0.012 | -0.066 |
| TRIM44 (UniProt Q96DX7) | -0.074 | 0.022 | 0.005 | -0.025 | 0.008 | -0.047 | -0.027 | -0.033 | 0.025 | 0.039 |
| VRK1 (UniProt Q99986) | 0.098 | -0.07 | -0.123 | -0.119 | 0.06 | 0.316 | -0.018 | -0.003 | -0.059 | 0.086 |
| USP14 (UniProt P54578) | 0.023 | -0.035 | 0.04 | -0.051 | -0.057 | -0.008 | 0.007 | -0.043 | 0.031 | 0.026 |
| UBA6 | 0.021 | -0.01 | 0.051 | -0.016 | -0.04 | -0.031 | 0.029 | -0.069 | 0.022 | 0.004 |
| UGDH (UniProt O60701) | 0.164 | 0.001 | 0.053 | -0.043 | 0.067 | 0.04 | 0.118 | 0.059 | -0.036 | 0.022 |
| UBA1 (UniProt P22314) | 0.029 | -0.077 | -0.021 | -0.014 | 0.05 | 0.047 | 0.05 | -0.053 | -0.06 | -0.019 |
| WDR62 isoform 4 (UniProt O43379) | -0.036 | 0.016 | 0.028 | 0.02 | -0.024 | -0.026 | 0.049 | 0.046 | 0.054 | 0.015 |
| WEE1 (UniProt P30291) | -0.157 | 0.217 | -0.068 | 0.356 | -0.322 | 0.039 | -0.083 | -0.615 | 0.125 | -0.095 |
| TOP2A isoform 4 (UniProt P11388) | 0.052 | 0.486 | 0.079 | 0.24 | -0.144 | -0.029 | -0.042 | -0.4 | 0.13 | -0.071 |
| TNPO1 (UniProt Q92973) | -0.008 | -0.096 | 0.012 | -0.023 | -0.074 | -0.156 | -0.001 | -0.012 | -0.005 | -0.02 |
| TNFAIP8 isoform 4 (UniProt O95379) | 0.027 | -0.015 | 0.085 | -0.055 | -0.01 | 0.046 | 0.028 | 0.041 | 0.065 | -0.027 |
| VPS52 (UniProt Q8N1B4) | -0.003 | 0.017 | 0.044 | 0.088 | -0.069 | 0.058 | 0.014 | -0.022 | -0.043 | -0.02 |
| TRMT10C (UniProt Q7L0Y3) | -0.045 | -0.031 | 0.016 | -0.107 | -0.033 | 0.018 | 0.039 | 0.005 | -0.033 | 0.007 |
| TRIM28 (UniProt Q13263) | 0.015 | -0.017 | 0.046 | -0.031 | -0.087 | 0.003 | 0.002 | -0.03 | -0.005 | 0.033 |
| TSC2 (UniProt P49815) | 0.361 | 0.198 | -0.181 | 0.017 | 0.195 | -0.039 |  | 0.139 | 0.135 | 0.076 |
| TMEM128 (UniProt Q5BJH2) | -0.065 | 0.152 | -0.181 | 0.035 |  | 0.025 | 0.076 |  | -0.068 |  |
